G9a inh – G9a (human) methyltransferase inhibition. Potency, µM (series often up to 102 µM), usual class: inhibitors. Q96KQ7. hit rate 8.8% among 350,000. G9a H3K9 monomethylation, AlphaScreen, 2 h; also: nearly all actives have a fitted effect of over 75% in size
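Methyltransferase reactions run at room temperature for 2 h (20 nM enzyme, 500 nM biotin-H3K9 peptide, 20 uM SAM) after a 15 min compound preincubation; product detected by AlphaScreen beads and anti-H3K9me1 antibody.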
Sfp inh – Sfp phosphopantetheinyl transferase inhibition; Q9F4F7; Biochemical Sfp PPTase activity, qHTS; Potency, µM, actives largely listed as inhibitors; hit rate 3.5% among 310,000;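 also: the enzyme is Sfp with the accession as filed and its product quenches rhodamine fluorescence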
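Fluorescence-quenching assay with 15 nM Sfp, 5 uM rhodamine-CoA and 12.5 uM BHQ-2-labelled ybbR peptide in pH 7.6 Hepes/MgCl2 buffer. Enzyme was pre-incubated with compound for 15 min at room temperature. Rate was taken from the 30-min fluorescence change (525/598 nm).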
L3MBTL1 block – inhibitors of human L3MBTL1; Q9Y468; hit rate 0.66% among 230,000; AlphaScreen L3MBTL1–H3K9me1 peptide binding; Potency, µM (series often up to 57.1 µM), most hits filed as inhibitors; also: nearly all actives have a fitted effect of over 60% in size
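Displacement of a biotinylated histone H3(1-15) peptide monomethylated at Lys9 (75 nM) from L3MBTL1 (50 nM) was measured by AlphaScreen after a 30 min room-temperature compound incubation; cefsulodin titration served as intraplate control.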
JMJD2A Tudor – inhibitors of human JMJD2A Tudor domain; O75164; AlphaScreen JMJD2A-Tudor / H3K4me3 peptide binding; Potency, µM (highest dose often 114 µM), hits mostly inhibitors; hit rate 4.4% among 390,000; AID 504339; also: nearly all actives have a fitted effect of over 50% in size
Target sequence (O75164 whole entry, looked up, the tested form may be a part): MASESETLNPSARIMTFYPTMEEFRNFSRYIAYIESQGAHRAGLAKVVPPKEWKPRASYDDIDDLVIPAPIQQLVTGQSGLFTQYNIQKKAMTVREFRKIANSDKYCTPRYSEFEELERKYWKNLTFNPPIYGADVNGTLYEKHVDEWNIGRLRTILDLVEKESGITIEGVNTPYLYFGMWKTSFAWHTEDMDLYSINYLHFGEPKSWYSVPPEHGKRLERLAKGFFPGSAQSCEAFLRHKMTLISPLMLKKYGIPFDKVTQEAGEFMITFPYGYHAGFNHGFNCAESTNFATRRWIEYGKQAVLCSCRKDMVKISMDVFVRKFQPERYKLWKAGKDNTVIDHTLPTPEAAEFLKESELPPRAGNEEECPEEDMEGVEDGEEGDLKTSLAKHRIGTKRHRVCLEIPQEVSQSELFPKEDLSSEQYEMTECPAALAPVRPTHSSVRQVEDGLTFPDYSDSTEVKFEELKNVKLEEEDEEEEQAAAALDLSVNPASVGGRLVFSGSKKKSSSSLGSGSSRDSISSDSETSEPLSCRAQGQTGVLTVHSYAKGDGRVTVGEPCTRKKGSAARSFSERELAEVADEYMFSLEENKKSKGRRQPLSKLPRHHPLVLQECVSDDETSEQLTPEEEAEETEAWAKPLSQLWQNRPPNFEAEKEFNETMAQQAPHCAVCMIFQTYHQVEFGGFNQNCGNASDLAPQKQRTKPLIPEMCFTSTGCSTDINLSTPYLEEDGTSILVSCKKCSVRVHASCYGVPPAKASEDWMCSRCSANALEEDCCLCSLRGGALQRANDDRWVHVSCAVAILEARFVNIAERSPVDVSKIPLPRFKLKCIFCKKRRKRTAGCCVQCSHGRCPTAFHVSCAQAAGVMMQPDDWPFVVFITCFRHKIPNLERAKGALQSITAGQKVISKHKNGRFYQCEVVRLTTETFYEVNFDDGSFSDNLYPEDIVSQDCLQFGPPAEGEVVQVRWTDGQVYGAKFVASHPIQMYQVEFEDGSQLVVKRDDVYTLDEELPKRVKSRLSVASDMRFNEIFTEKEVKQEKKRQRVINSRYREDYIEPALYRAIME
HP1b binding inh – HP1-beta chromodomain-methylated histone interaction inhibition; P83916; AlphaScreen HP1-beta / biotin-H3K9me3 peptide binding; Potency, µM (highest dose often 114 µM), most hits filed as inhibitors; hit rate 0.56% among 390,000; also: nearly all actives have a fitted effect of over 70% in size
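Compound inhibition of the preformed complex between 50 nM HP1-beta and 50 nM biotinylated H3K9me3 peptide was read by AlphaScreen. Buffer was PBS pH 7.4 with 0.01% Tween-20. Incubations ran 30 min at room temperature, with 10 ug/mL donor/acceptor beads.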
BAZ2B inh – inhibitors of human BAZ2B bromodomain. Q9UIF8. AlphaScreen BAZ2B-H3K14Ac peptide displacement. Potency, µM (top dose mostly 114 µM), hits mostly inhibitors. hit rate 4.4% among 360,000; also: nearly all actives have a fitted effect of over 60% in size
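Compounds, titrated to a top concentration of 110 uM, were incubated 30 min at room temperature with preformed BAZ2B/acetyl-K14 H3 peptide complex (50 nM each). Proximity signal was measured by AlphaScreen after 20 min with beads.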
Numbers stand for hits; n = inactive; u = inconclusive; x = no result shown; [ ] = dose if it differs, or a comment. In the library only some 12% were active in any assay of this set; here they are far more common. Calls follow the shape of the dose curve; as a rule, active = well fitted curve in the direction sought with a large enough effect; inconclusive = small, poorly fitted or top-dose-only effect, or another doubt; inactive = no such curve, though single readings can be large; an effect the other way counts as inactive or inconclusive.

SMILES	G9a inh	Sfp inh	L3MBTL1 block	JMJD2A Tudor	HP1b binding inh	BAZ2B inh
Cc1cccc(OCCCSc2nc(-c3ccc(C(C)(C)C)cc3)nc3cc(=O)[nH]n23)c1C	n	x	x	25µM	n	56µM
N#CCc1ccc(Oc2ncc(C(F)(F)F)cc2Cl)cc1	n	n	n	n	n	n
CC(=O)Nc1ccc(SCC(=O)c2ccc(Br)s2)cc1	22µM	50µM	x	u	u	50µM
C/C(=N/NC(=O)c1ccc(C)s1)c1cccnc1	u	n	x	35.5µM	n	n
O=C(NCc1ccco1)c1cnn2c(C(F)(F)F)cc(-c3ccccc3)nc12	n[12.7 µM]	25µM	n	n	n	n
Cc1nc(-c2ccc(S(=O)(=O)N(C)Cc3ccccc3)cc2)co1	n	x	x	n	n	n
Cc1cccc(NC(=O)CSc2cn(CC(=O)N3CCOCC3)c3ccccc23)c1C	n	x	x	n	n	u
Cc1[nH]c2ccc(F)cc2c1CCN(Cc1cccnc1)C(=S)Nc1cccc(F)c1	u	n	n	u	n	31.6µM
CCOC(=O)C1CCCN(Cc2nc(N)nc(Nc3ccccc3)n2)C1 (centres undefined)	n[12.7 µM]	n	n	56µM	n	35µM
CCOc1ccc2oc(=O)cc(CN3CCN(c4ccc(OC)cc4)CC3)c2c1	n	x	x	u	n	n
COCCNC(=O)C1CCC(Cn2c(=S)[nH]c3ccccc3c2=O)CC1 (centres undefined)	u	n	x	79µM	n	n
O=C(N/N=C/c1ccc(O)c(O)c1O)/C(=C/c1ccc([N+](=O)[O-])cc1)NC(=O)c1ccccc1	1.58µM	44.7µM	x	31.6µM	25.1µM	u
CCN(c1ccc(NC(=O)COC(=O)c2ccc(C)c(S(=O)(=O)N3CCOCC3)c2)cc1)C(C)C	4.5µM	n	x	22µM	u	u
COC/C=C/C1=CC2=CC(=O)C(C)(OC(=O)c3cnc4ccccc4n3)C(=O)C2=CN1C1CCCCC1 (centres undefined)	40µM	n	n	x	x	u
O=S(=O)(c1ccccc1)N1CCC2(CCN(C(c3ccccc3)c3ccccc3)CC2)CC1	n[12.7 µM]	n	x	x	x	x
C/C(=N/NC(=O)c1ccc(Br)s1)c1ccncc1	70.8µM	n	x	n	n	n
COc1cccc(-c2nn(-c3ccccc3)cc2CO)c1	n	n	x	n	n	n
O=C1c2ccccc2-c2onc3ccc(N4CCCC4)c1c23	10µM	40µM	u	u	20µM	14µM
COc1ccc(S(=O)(=O)NCCS(=O)(=O)N2CCN(c3ccccc3F)CC2)cc1	n	x	x	n	n	n
Cc1ccc(CO/N=C\Cc2snc(Sc3ncc(C(F)(F)F)cc3Cl)c2C#N)cc1	11µM	n	x	u	u	35µM
CC(=O)Nc1ccc(SCc2ncc(-c3ccccc3)o2)cc1	50µM	n	x	n	n	n
O=c1cc(-c2ccccc2Cl)oc2c([N+](=O)[O-])c(O)cc(O)c12	50µM	n	n	n	n	u
N#Cc1c(SCC(=O)Nc2nccs2)sc2c(O)cc(=O)[nH]c12	32µM	40µM	x	n	n	16µM
Cc1cccc(CN2C(=O)c3ccccc3Sc3ccc(C(=O)N4CCCC4)cc32)c1	n	x	x	n	n	n
O=S(=O)(NCC(c1ccc2c(c1)OCO2)N1CCOCC1)c1ccc(Br)cc1 (centres undefined)	n	x	n	n	n	n
SMILES	G9a inh	Sfp inh	L3MBTL1 block	JMJD2A Tudor	HP1b binding inh	BAZ2B inh
CCN1CCN(Cc2ccc(NC(=O)c3ccc(C)c(NC(=O)N4CCNC4=O)c3)cc2C(F)(F)F)CC1	u	n	n	n	n	n
COc1ccccc1N1CCN(c2nc(N)c(C#N)c(CC#N)c2C#N)CC1	50.1µM	n	n	u	n	n
O=C(N[C@@H](Cc1ccccc1)C(=O)O)c1cccnc1	50µM	n	x	n	n	n
CC(=O)Nc1sc(N/N=C/c2ccccc2)nc1-c1ccc(C)cc1	15.8µM	n	n	u	u	u
Cc1ccc(C)n1-c1nnc(N2CCCC(C(=O)Nc3ccccc3Br)C2)s1 (centres undefined)	n	x	x	n	n	n
C=CCNc1nc(-c2sc(NC(=O)CC)nc2C)cs1	8.9µM	n	n	n	n	u
Cc1ccc(CSc2nc(=O)c3c(n2C)NC(=O)CC3c2ccc(OC(C)C)cc2)cc1 (centres undefined)	n	x	x	n	n	n
COc1ccc(N2CCN(C(=O)c3cc4c(=O)n(Cc5cccs5)ccc4nc3C)CC2)cc1	u	x	x	u	n	50µM
COC(=O)c1[nH]c2ccccc2c1NC(=O)CN1CCN(c2cccc(OC)c2)C(C)C1 (centres undefined)	n[2.33 µM]	n	x	16µM	u	u
CC(=O)Nc1cccc(-c2csc(Nc3ncccn3)n2)c1	15.8µM	n	u	x	x	n
CS(=O)(=O)N1CCN(C2C3CC4CC(C3)CC2C4)CC1 (centres undefined)	x	n	n	10µM	u	n
COCCn1nnnc1C(c1ccccc1OC)N1CCN(C(=O)c2ccco2)CC1 (centres undefined)	50.1µM	n	x	u	n	n
Cc1nc(SCC(=O)c2ccccc2)c(C#N)c(-c2ccco2)c1C(=O)NCc1ccco1	u	22.4µM	u	n	n	n
CCc1cccc(OCC(=O)Nc2ccc(S(=O)(=O)N3CCCC3)cc2)c1	n	n	x	n	n	n
COCCNC(=O)c1cc2nc(-c3ccccc3)cc(C)n2n1	n	n	n	n	n	n
COc1cc(C2c3c(oc4ccc(C)cc4c3=O)C(=O)N2Cc2ccccc2)ccc1O (centres undefined)	n	x	x	n	n	n
Cc1cccc(OCc2nc(C#N)c(N3CCCC3)o2)c1	x	n	u	n	u	40µM
COc1ccc(OC)c(C(=O)c2ccc(C(=O)c3cc(OC)ccc3OC)cc2)c1	n[12.7 µM]	u	x	n	n	n
C=CCOc1cccc(C2C(C(=O)c3ccc(C)o3)=C(O)C(=O)N2Cc2ccncc2)c1 (centres undefined)	u	n	n	n[11.4 µM]	n	n
Cc1nc2c(-c3ccc(F)cc3)c(C)nn2c(C)c1CCC(=O)NCc1cccc(Cl)c1	n	x	x	n	n	n
Clc1ccc(N2COC3c4cccc5cccc(c45)C32)cc1 (centres undefined)	n	n	n	n	n	n
COCCn1c(-c2ccccc2)c(C)n2c3c(=O)n(C)c(=O)n(C)c3nc12	n	x	x	n	n	u
N#Cc1c(C(F)(F)F)cc(-c2cccs2)nc1SCC(=O)Nc1ccc(Cl)cc1	n	x	x	n	n	n
Cc1ccc2c(c1)C(=O)C(=O)N2Cc1ccc(C(F)(F)F)cc1	x	x	n	n	n	x
COc1cccc(CNC2CCCc3ccccc32)c1OC (centres undefined)	40µM	n	x	79µM	u	u
C=CCn1cc(/C=C/c2cc[n+](C)cc2)c2ccccc21	50µM	n	n	n	n	50µM
O=C(Nc1ccc2c(c1)OCCO2)c1cnc2n(c1=O)CCS2	50µM	n	n	n	n	n
Cc1ccc(CNC(=O)Cc2c(C(=O)O)c(C)cn2C)cc1	n	x	x	n	n	n
